Structures can show the parent of a compound that is named as a salt.
Experiments:
Settings in all cases: treatment time: 24 h
A549-ACTB-RAB5A [1] = test: lowest phenotypically active concentration; higher = less potent
How it was run: (§1)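 Each of fifteen gene-edited A549, HepG2 and WPMY1 reporter lines, marked with BFP for segmentation and GFP and RFP/FusionRed, was treated in four wells at 0.3, 1, 3 or 9 µM for 24 h prior to live imaging. Normalisation of per-well live-cell features used solvent control wells. Deviation needed ≥3 of 4 wells beyond the 95th percentile of control Euclidean distances, and reproducibility needed a median replicate Pearson correlation above the 95th percentile of non-replicates. Both were required for phenotypic activity.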

A549-CANX-COX4 [2] = test: as above
How it was run: as §1

A549-GM130-SQSTM1 [3] = test: as above
How it was run: as §1

A549-TP53BP1-CLTA [4] = test: as above
How it was run: as §1

A549-TUBA1B-RELA [5] = test: as above
How it was run: as §1

A549-ACTB-RAB5A [6] = test: phenotypically active (imaging signature differs from DMSO and reproducible) at any of 0.3-9 uM (binary (1 = active, 0 = inactive)); higher = active
How it was run: as §1

A549-CANX-COX4 [7] = test: as above
How it was run: as §1

A549-GM130-SQSTM1 [8] = test: as above
How it was run: as §1

A549-TP53BP1-CLTA [9] = test: as above
How it was run: as §1

A549-TUBA1B-RELA [10] = test: as above
How it was run: as §1

HepG2-ACTB-RAB5A = test: as above
How it was run: as §1

HepG2-CANX-COX4 = test: as above
How it was run: as §1

HepG2-GM130-SQSTM1 = test: as above
How it was run: as §1

HepG2-TP53BP1-CLTA = test: as above
How it was run: as §1

HepG2-TUBA1B-RELA = test: as above
How it was run: as §1

WPMY1-ACTB-RAB5A = test: as above
How it was run: as §1

WPMY1-CANX-COX4 = test: as above
How it was run: as §1

WPMY1-GM130-SQSTM1 = test: as above
How it was run: as §1

WPMY1-TP53BP1-CLTA = test: as above
How it was run: as §1

WPMY1-TUBA1B-RELA = test: as above
How it was run: as §1

Structure (SMILES) | lowest phenotypically active concentration (A549-ACTB-RAB5A [1]) | lowest phenotypically active concentration (A549-CANX-COX4 [2]) | lowest phenotypically active concentration (A549-GM130-SQSTM1 [3]) | lowest phenotypically active concentration (A549-TP53BP1-CLTA [4]) | lowest phenotypically active concentration (A549-TUBA1B-RELA [5]) | phenotypically active (A549-ACTB-RAB5A [6]) | phenotypically active (A549-CANX-COX4 [7]) | phenotypically active (A549-GM130-SQSTM1 [8]) | phenotypically active (A549-TP53BP1-CLTA [9]) | phenotypically active (A549-TUBA1B-RELA [10]) | phenotypically active (HepG2-ACTB-RAB5A) | phenotypically active (HepG2-CANX-COX4) | phenotypically active (HepG2-GM130-SQSTM1) | phenotypically active (HepG2-TP53BP1-CLTA) | phenotypically active (HepG2-TUBA1B-RELA) | phenotypically active (WPMY1-ACTB-RAB5A) | phenotypically active (WPMY1-CANX-COX4) | phenotypically active (WPMY1-GM130-SQSTM1) | phenotypically active (WPMY1-TP53BP1-CLTA) | phenotypically active (WPMY1-TUBA1B-RELA)
O=C1NC(=O)[C@@H](c2cn3c4c(cccc24)CCC3)[C@@H]1c1c[nH]c2ccccc12 [tivantinib] | 1 µM | 1 µM | 1 µM | 1 µM | 3 µM | 1 (active) | 1 (active) | 1 (active) | 1 (active) | 1 (active) | 1 (active) | 1 (active) | 1 (active) | 1 (active) | 1 (active) | 1 (active) | 1 (active) | 1 (active) | 1 (active) | 1 (active)
COc1c(C)cnc(Cn2cc(C#CCC(C)(C)O)c3c(Cl)nc(N)nc32)c1C | ≤ 0.3 µM | ≤ 0.3 µM | ≤ 0.3 µM | ≤ 0.3 µM | ≤ 0.3 µM | 1 (active) | 1 (active) | 1 (active) | 1 (active) | 1 (active) | 1 (active) | 1 (active) | 1 (active) | 1 (active) | 1 (active) | 1 (active) | 1 (active) | 1 (active) | 1 (active) | 1 (active)
Nc1ccc(-c2ccc3ncc4ccc(=O)n(-c5cccc(C(F)(F)F)c5)c4c3c2)cn1 [Torin 2] | ≤ 0.3 µM | ≤ 0.3 µM | ≤ 0.3 µM | ≤ 0.3 µM | ≤ 0.3 µM | 1 (active) | 1 (active) | 1 (active) | 1 (active) | 1 (active) | 1 (active) | 1 (active) | 1 (active) | 1 (active) | 1 (active) | 1 (active) | 1 (active) | 1 (active) | 1 (active) | 1 (active)
CC(=O)NC1=NN(C(C)=O)C(C)(c2ccccc2)S1 (stereo not given) | 3 µM | 3 µM | 9 µM | 9 µM | 3 µM | 1 (active) | 1 (active) | 1 (active) | 1 (active) | 1 (active) | 1 (active) | 1 (active) | 1 (active) | 1 (active) | 1 (active) | 1 (active) | 1 (active) | 1 (active) | 1 (active) | 1 (active)
CC(C)n1c(/C=C/[C@@H](O)C[C@@H](O)CC(=O)O)c(-c2ccc(F)cc2)c2ccccc21.CC(C)n1c(/C=C/[C@H](O)C[C@H](O)CC(=O)O)c(-c2ccc(F)cc2)c2ccccc21 [Fluvastatin sodium] | ≤ 0.3 µM | 9 µM | 3 µM | 9 µM | 9 µM | 1 (active) | 1 (active) | 1 (active) | 1 (active) | 1 (active) | 1 (active) | 1 (active) | 1 (active) | 1 (active) | 1 (active) | 1 (active) | 1 (active) | 1 (active) | 1 (active) | 1 (active)
Oc1cccc(Nc2ccnc3cc(-c4cccc(CN5CCOCC5)c4)sc23)c1 [LCB 03-0110 dihydrochloride] | 1 µM | 3 µM | 1 µM | 3 µM | 1 µM | 1 (active) | 1 (active) | 1 (active) | 1 (active) | 1 (active) | 1 (active) | 1 (active) | 1 (active) | 1 (active) | 1 (active) | 1 (active) | 1 (active) | 1 (active) | 1 (active) | 1 (active)
COc1cc(C(=O)N2CCC(N3CCN(C)CC3)CC2)ccc1Nc1ncc2c(n1)N(C)c1ccccc1C(=O)N2C | 3 µM | 3 µM | 3 µM | 9 µM | 3 µM | 1 (active) | 1 (active) | 1 (active) | 1 (active) | 1 (active) | 1 (active) | 1 (active) | 1 (active) | 1 (active) | 1 (active) | 1 (active) | 1 (active) | 1 (active) | 1 (active) | 1 (active)
Cc1cc(/N=N/c2ccc(S(=O)(=O)Nc3ccccn3)cc2)c(N)cc1O | 9 µM | 9 µM | 9 µM | 9 µM | 9 µM | 1 (active) | 1 (active) | 1 (active) | 1 (active) | 1 (active) | 1 (active) | 1 (active) | 1 (active) | 1 (active) | 1 (active) | 1 (active) | 1 (active) | 1 (active) | 1 (active) | 1 (active)
CO[C@H]1C=CC=C(C)C(=O)NC2=CC(=O)C(NCCN(C)C)=C(C[C@@H](C)C[C@H](OC)[C@H](O)[C@@H](C)C=C(C)[C@@H]1OC(N)=O)C2=O [17-DMAG hydrochloride] | ≤ 0.3 µM | ≤ 0.3 µM | ≤ 0.3 µM | ≤ 0.3 µM | ≤ 0.3 µM | 1 (active) | 1 (active) | 1 (active) | 1 (active) | 1 (active) | 1 (active) | 1 (active) | 1 (active) | 1 (active) | 1 (active) | 1 (active) | 1 (active) | 1 (active) | 1 (active) | 1 (active)
COCc1c(C(C)C)nc(C(C)C)c(/C=C/[C@@H](O)C[C@@H](O)CC(=O)O)c1-c1ccc(F)cc1 [cerivastatin] | ≤ 0.3 µM | 1 µM | 1 µM | ≤ 0.3 µM | 1 µM | 1 (active) | 1 (active) | 1 (active) | 1 (active) | 1 (active) | 1 (active) | 1 (active) | 1 (active) | 1 (active) | 1 (active) | 1 (active) | 1 (active) | 1 (active) | 1 (active) | 1 (active)
CC1(C)CC(=O)C2=C(C1)NC(=S)NC2c1cccc(O)c1 (stereo not given) [Dimethylenastron] | 1 µM | 3 µM | 1 µM | 3 µM | 1 µM | 1 (active) | 1 (active) | 1 (active) | 1 (active) | 1 (active) | 1 (active) | 1 (active) | 1 (active) | 1 (active) | 1 (active) | 1 (active) | 1 (active) | 1 (active) | 1 (active) | 1 (active)

Source: the supplement of paper PMC7411054
